nsP2pro primary: inhibitors of chikungunya virus nsP2 protease. Q8JUX6. FRET peptide cleavage, nsP2pro, fluorescence 1 h. Potency, µM (top dose mostly 24.9 µM), most hits filed as inhibitors. hit rate 1.1% among 31,000; further: nearly all actives have a fitted effect of over 60% in size
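Purified recombinant nsP2pro (150 nM final) in 10 mM Tris-HCl pH 8.0 with 0.01% Tween 20 was preincubated 15 min at room temperature with compound (7 concentrations, up to 25 uM). FRET peptide 2 substrate (2.5 uM final) was then added; fluorescence was read after 1 h.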
nsP2 cell sec: secondary cell-based test for CHIKV nsP2 protease inhibitors; shares compounds with nsP2pro primary; cell-based CHIKV nsP2 protease reporter assay; Potency, µM (top dose mostly 51.1 µM), actives largely listed as inhibitors; hit rate 10% among 450; further: nearly all actives have a fitted effect of over 70% in size
CHIKV NSP2 FL: inhibits full-length CHIKV NSP2 enzyme; Potency, µM (series often up to 50.7 µM), most hits filed as inhibitors; hit rate 39% among 410; Full-length CHIKV NSP2 protease enzymatic counterscreen; shares compounds with nsP2pro primary; AID 1964101; further: nearly all actives have a fitted effect of over 65% in size
Furin counter: selectivity counter-screen for CHIKV nsP2 protease inhibitors: human furin; shares compounds with nsP2pro primary; Recombinant human furin enzymatic counterscreen, fluorogenic substrate; Potency, µM (highest dose often 50.6 µM), most hits filed as inhibitors; hit rate 6% among 410; AID 1964102
Target sequence (P09958 whole entry, looked up): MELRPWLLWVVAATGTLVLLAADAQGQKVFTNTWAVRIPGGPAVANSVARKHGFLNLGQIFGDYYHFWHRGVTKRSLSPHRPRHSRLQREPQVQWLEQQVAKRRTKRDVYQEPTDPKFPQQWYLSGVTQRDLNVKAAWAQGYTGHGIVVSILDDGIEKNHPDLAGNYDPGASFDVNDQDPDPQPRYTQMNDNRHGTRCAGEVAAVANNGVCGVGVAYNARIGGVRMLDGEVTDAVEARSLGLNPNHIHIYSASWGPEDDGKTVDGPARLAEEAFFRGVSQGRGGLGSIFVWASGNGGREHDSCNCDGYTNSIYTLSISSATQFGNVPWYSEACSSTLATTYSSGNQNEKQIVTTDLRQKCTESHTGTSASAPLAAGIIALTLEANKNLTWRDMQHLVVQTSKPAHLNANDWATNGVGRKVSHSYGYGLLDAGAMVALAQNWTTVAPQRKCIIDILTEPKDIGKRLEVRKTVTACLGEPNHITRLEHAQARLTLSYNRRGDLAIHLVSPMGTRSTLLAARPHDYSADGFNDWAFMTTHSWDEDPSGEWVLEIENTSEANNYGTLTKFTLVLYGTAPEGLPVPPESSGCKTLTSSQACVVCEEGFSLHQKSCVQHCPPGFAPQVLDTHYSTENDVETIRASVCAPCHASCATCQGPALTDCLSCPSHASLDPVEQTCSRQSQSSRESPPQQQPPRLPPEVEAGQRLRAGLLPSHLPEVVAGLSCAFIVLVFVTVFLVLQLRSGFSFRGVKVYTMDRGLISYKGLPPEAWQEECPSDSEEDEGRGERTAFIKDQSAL
nsP2 NS23 pep: blocks CHIKV nsP2 protease cleavage of endogenous NS2/3 peptide; shares compounds with nsP2pro primary; Purified CHIKV nsP2 protease, endogenous NS2/3 peptide cleavage; hit rate 34% among 410; Potency, µM (top dose mostly 51 µM), most hits filed as inhibitors; further: nearly all actives have a fitted effect of over 55% in size
Papain cs: papain protease inhibition, counterscreen for nsP2pro inhibitors; shares compounds with nsP2pro primary; purified papain protease activity, enzymatic inhibition; Potency, µM (titrated, usually from 51 µM), hits mostly inhibitors; hit rate 5% among 410
nsP2pro confirm: CHIKV nsP2 protease inhibition, confirmatory qHTS; hit rate 43% among 410; AID 1964105; CHIKV nsP2 protease enzymatic activity, qHTS; shares compounds with nsP2pro primary; Potency, µM (series often up to 25.5 µM), usual class: inhibitors; further: nearly all actives have a fitted effect of over 75% in size
HCV NS3 4A cs: inhibits HCV NS3/4A protease in an nsP2pro selectivity counterscreen. AID 1964106. HCV NS3/4A protease biochemical counterscreen. shares compounds with nsP2pro primary. Potency, µM (top dose mostly 50.9 µM), hits mostly inhibitors. hit rate 20% among 410; further: nearly all actives have a fitted effect of over 55% in size
Numbers stand for hits; 0 = inactive; ? = inconclusive; ! = not confirmed by another sample. The entries come from a sample that favours hits as a whole. The call rests on the fitted dose curve.

SMILES	nsP2pro primary	others
Nc1nc(O)c(C2=C3C(=Nc4ccccc43)C(=O)NCC2)[nH]1	?	nsP2 cell sec=0;CHIKV NSP2 FL=0;Furin counter=0;nsP2 NS23 pep=0;Papain cs=0;nsP2pro confirm=0;HCV NS3 4A cs=0
O=C(CCC#CCSc1nnc(-c2cccc3ccccc23)o1)c1ccccc1	0
CS(=O)(=O)N1C[C@@H](Oc2ccccc2)C[C@H]1C(=O)N1CCCC1	0
CC(=O)Nc1ccc(S(=O)(=O)Nc2ccc([N+](=O)[O-])cc2)cc1	0
Cc1cnc(CCN)n1Cc1ccccc1	0
CC1CC2OCC3(O)CCC(O)C(C14CC(c1ccoc1)OC4=O)C23CO (stereo unspecified)	0
CS(=O)(=O)Nc1ccc(OCC(=O)N2CCN(c3ccc(F)cc3)CC2)nc1	0
c1c[nH]c(CNc2ncnc3ccc(-c4ccoc4)cc23)n1	0
O=C(NCCc1nc2ccccc2n1CCOc1ccc(F)cc1)C1CCCCC1	0
C/C=C/[C@@H]1C=C[C@@H]2C[C@H](C)CC[C@H]2[C@]1(C)/C(O)=C1/C(=O)[C@@H](CO)N(C)C1=O	0
CC(C)c1ccc2c(c1)C(=O)CC1[C@@](C)(C(=O)O)CCC[C@]21C (stereo partly specified)	0
Cc1cccc(C(=O)Nc2ccc(N3CCN(c4ccc(F)cc4)CC3)c(C(=O)O)c2)c1	?	nsP2 cell sec=0;CHIKV NSP2 FL=7.3µM;Furin counter=0;nsP2 NS23 pep=16µM;Papain cs=0;nsP2pro confirm=9µM;HCV NS3 4A cs=4.1µM
C=CCCCCCCCCC(=O)O	4.3µM	nsP2 cell sec=0;CHIKV NSP2 FL=1.4µM;Furin counter=?;nsP2 NS23 pep=?;Papain cs=?;nsP2pro confirm=2.2µM;HCV NS3 4A cs=0
COCC(=O)N1CCc2cc(-c3csc(NC(=O)c4cc(OC)cc(OC)c4)n3)ccc21	0
O=C(Nc1cnc(N2CCN(c3ccccc3)CC2)c(C(=O)O)c1)c1cccs1	2.5µM	nsP2 cell sec=0;CHIKV NSP2 FL=2.1µM;Furin counter=?;nsP2 NS23 pep=6.5µM;Papain cs=0;nsP2pro confirm=5.7µM;HCV NS3 4A cs=2.9µM
Cn1c(C(=O)Nc2ccc3c(c2)OCO3)cc2c1CCN(Cc1cccc(F)c1)C2	0
C/C=C(/C)C(=O)O[C@H]1C(C)=CC23C(=O)C(C=C(CO)[C@@H](O)[C@]12O)[C@H]1[C@@H](C[C@H]3C)C1(C)C (stereo partly specified)	0
Cc1cc(NS(=O)(=O)c2ccc(NC(=O)C(C)(C)c3ccc(Cl)c(Cl)c3)cc2)no1	0
CC(C)=CCc1cc(O[C@@H]2O[C@H](CO[C@@H]3OC[C@](O)(CO)[C@H]3O)[C@@H](O)[C@H](O)[C@H]2O)ccc1O	0
CNC(=O)c1cc(C2CC2)nc2onc(C3CCN(C(=O)c4ccc(Cl)nc4)C3)c12 (stereo unspecified)	0
CC1C(O)C(O)C2C(C(=O)OCCc3ccc(O)cc3)=COC(O[C@@H]3O[C@H](CO)[C@@H](O)[C@H](O)[C@H]3O)C12 (stereo partly specified)	0
CC(C)C[C@H](NC(=O)CNC(=O)OCc1ccccc1)C(=O)N[C@@H](Cc1ccccc1)C(=O)CCl	0
O=C1NC(=NC2CCCCC2)C2(CCN(CC3CCCCC3)C2)N1c1cccnc1 (stereo unspecified)	0
S=C(Nc1ccc(Cl)c(Cl)c1)Nc1nnc(-c2ccncc2)o1	0
O=C(c1cccc([N+](=O)[O-])c1)N1c2ncnn2C2(CCCCC2)[C@@H]2CCCC[C@@H]21	0
SMILES	nsP2pro primary	others
Cc1cc(-c2noc(CNC(=O)c3cc(-c4ccco4)[nH]n3)n2)no1	5µM	nsP2 cell sec=?;CHIKV NSP2 FL=0;Furin counter=0;nsP2 NS23 pep=0;Papain cs=0;nsP2pro confirm=0;HCV NS3 4A cs=10µM
COc1ccc2c(c1)C(CN1CCN(c3ccc4oc(C(=O)O)cc4c3Cl)CC1)=CC(C)(C)CO2	0
Cc1cccc(C(=O)Nc2ccc(N3CCC(CCN4CCOCC4)CC3)c(C(=O)O)c2)c1	4.5µM!	nsP2 cell sec=0;CHIKV NSP2 FL=0;Furin counter=0;nsP2 NS23 pep=0;Papain cs=0;nsP2pro confirm=0;HCV NS3 4A cs=?
C=C1C(OC(C)=O)[C@@]23CCC4[C@](C)(C(=O)O)CCC[C@@]4(C)[C@]2(O)CC[C@H]1C3 (stereo partly specified)	0
c1nc(OCc2cnc[nH]2)c2cc(-c3ccc4c(c3)OCO4)ccc2n1	0
Cc1cc(C)nc(NC(=S)N2CCN(c3nccc(C(F)(F)F)n3)CC2)c1	0
CC1(C)Oc2ncnc(N)c2N=C1c1ccc(C23CCC(CC(=O)O)(CC2)CC3)cc1	0
CC(C)=CCC1C(=O)N(c2ccccc2)N(c2ccccc2)C1=O	0
COc1ccccc1OCCN1C(=O)C2(CCOCC2)CC1c1nnnn1C(C)(C)C (stereo unspecified)	0
CCCCCCCCCCCCCC#CC(=O)[C@@H]1COC(C)(C)N1C(=O)OC(C)(C)C	0

Source: PubChem BioAssay
